The supplement of paper PMC10849652
Targets with a hit are over-represented here; the source holds about 7,900 in all. About 0.6% of all pairs of compound and target were hits. A number with no mark means an inactive call.

Experiments:
Test in all cases: log2 fold change, soluble protein after heating vs DMSO (PISA); higher = thermal stabilisation; K562 cells, 10 uM, 30 min; active = over 0.2 and 3.5 SD of the protein, either way, in both replicates (recomputed)
[1] = compound: C#Cc1cccc(Nc2ncnc3cc(OCCOC)c(OCCOC)cc23)c1 [erlotinib]
How it was run: (§1)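 K562 cells at 2×10^6 cells/mL were given 10 μM compound for 30 min. Aliquots then went through 3 min of heating across 48°C-58°C, were pooled, and were extracted in PBS with 0.5% NP-40 at 4°C, and the supernatant after 21,000xg for 90 min was quantified by TMTpro 16plex LC-MS/MS with channel sums equalised. Thermal stability relative to control samples, from duplicates, is given as log2 fold change.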

[2] = compound: C/C(=N\NC(=O)C1=CC(=CC=C1)S(=O)(=O)N2CCOCC2)/C3=C(C=CC(=C3)Cl)O
How it was run: as §1

[3] = compound: C1=CC(=C(C=C1Cl)C2=NC3=NC=CN=C3C(=N2)NC4=CC=NC=C4)F
How it was run: as §1

[4] = compound: C1=CC(=CC=C1C2=NC3=C(N2)C=C(C=C3)C(=O)N)OC4=CC=C(C=C4)Cl
How it was run: as §1

[5] = compound: C1=CC2=C(C=CC(=C2)/C=C\3/C(=O)NC(=NCC4=CC=CS4)S3)N=C1
How it was run: as §1

[6] = compound: C1=CC2=NC=CN=C2C=C1/C=C/3\C(=O)NC(=O)S3
How it was run: as §1

[7] = compound: C1=CC=C(C=C1)C2=NC(=C(N2)C3=CC=NC=C3)C4=CC(=C(C=C4)Cl)O
How it was run: as §1

[8] = compound: C1=CC=C2C(=C1)C3=NNC4=CC=CC(=C43)C2=O
How it was run: as §1

[9] = compound: C1CCN(C1)C(=O)NC2=CC=CC(=C2)NC3=NC=C(C(=N3)NCCC4=CN=CN4)Br
How it was run: as §1

[10] = compound: C1CN(CCC1(CC2=CC=C(C=C2)Cl)N)C3=NC=NC4=C3C=CN4
How it was run: as §1

[11] = compound: C1COCCN1CCN2C3=CC=CC=C3N=C2NC(=O)C4=CC(=CC=C4)[N+](=O)[O-] [IRAK-1-4 Inhibitor I]
How it was run: as §1

[12] = compound: C=CC(=O)N1CCC[C@@H](n2nc(-c3ccc(Oc4ccccc4)cc3)c3c(N)ncnc32)C1 [ibrutinib]
How it was run: as §1

[13] = compound: CC(=O)c1cnc2ccc(-c3cc(Cl)c(O)c(Cl)c3)nc2c1N[C@H]1CC[C@H](CN(C)C)CC1
How it was run: as §1

[14] = compound: CC(C)(C)Cn1c(N)nc2ccc(-c3[nH]c(C(C)(C)C)nc3-c3ccc(F)cc3)nc21 [ralimetinib]
How it was run: as §1

[15] = compound: CC(C)(O)CC(=O)NCCn1ccc2ncnc(Nc3ccc(Oc4cccc(C(F)(F)F)c4)c(Cl)c3)c21
How it was run: as §1

[16] = compound: CC(C)C1=C2N=C(C=C(N2N=C1)NCC3=CC=CC=C3)NCCCCCCN
How it was run: as §1

[17] = compound: CC(C)C[C@@H](C=O)NC(=O)[C@H](CC(C)C)NC(=O)[C@H](CC(C)C)NC(=O)OCc1ccccc1
How it was run: as §1

[18] = compound: CC(C)N(C[C@H]1O[C@@H](n2cnc3c(N)ncnc32)[C@H](O)[C@@H]1O)[C@H]1C[C@@H](CCc2nc3cc(C(C)(C)C)ccc3[nH]2)C1 [pinometostat]
How it was run: as §1

[19] = compound: CC1=C(C(CC(=O)N1)C2=CC=C(C=C2)C(F)(F)F)C(=O)NC3=C(C=C4C(=C3)C=NN4)F
How it was run: as §1

[20] = compound: CC1=C(C2=C(C=C1)C(=O)C3=CC=CC=C3N2CCCN)C
How it was run: as §1

UniProt Q7L2J0, sequence (Q7L2J0 whole entry, looked up): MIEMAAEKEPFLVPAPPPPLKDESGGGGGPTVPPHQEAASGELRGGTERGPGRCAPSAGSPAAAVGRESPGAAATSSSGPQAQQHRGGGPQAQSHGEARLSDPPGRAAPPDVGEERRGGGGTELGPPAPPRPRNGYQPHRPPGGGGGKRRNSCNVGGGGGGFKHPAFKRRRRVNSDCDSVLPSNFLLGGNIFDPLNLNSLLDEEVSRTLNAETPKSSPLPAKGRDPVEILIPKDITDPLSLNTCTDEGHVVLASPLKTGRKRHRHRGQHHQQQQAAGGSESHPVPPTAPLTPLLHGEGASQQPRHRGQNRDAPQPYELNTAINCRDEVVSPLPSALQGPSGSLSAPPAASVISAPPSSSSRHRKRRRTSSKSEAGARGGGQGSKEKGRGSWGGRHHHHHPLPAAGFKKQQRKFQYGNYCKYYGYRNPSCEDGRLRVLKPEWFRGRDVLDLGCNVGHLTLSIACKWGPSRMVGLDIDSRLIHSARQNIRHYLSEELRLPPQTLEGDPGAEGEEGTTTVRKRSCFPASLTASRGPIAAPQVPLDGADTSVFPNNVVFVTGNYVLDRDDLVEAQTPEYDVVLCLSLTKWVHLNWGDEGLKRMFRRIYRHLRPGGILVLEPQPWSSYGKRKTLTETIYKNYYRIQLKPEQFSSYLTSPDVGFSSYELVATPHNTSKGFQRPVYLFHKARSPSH
UniProt Q86UP2, sequence (Q86UP2 whole entry, looked up): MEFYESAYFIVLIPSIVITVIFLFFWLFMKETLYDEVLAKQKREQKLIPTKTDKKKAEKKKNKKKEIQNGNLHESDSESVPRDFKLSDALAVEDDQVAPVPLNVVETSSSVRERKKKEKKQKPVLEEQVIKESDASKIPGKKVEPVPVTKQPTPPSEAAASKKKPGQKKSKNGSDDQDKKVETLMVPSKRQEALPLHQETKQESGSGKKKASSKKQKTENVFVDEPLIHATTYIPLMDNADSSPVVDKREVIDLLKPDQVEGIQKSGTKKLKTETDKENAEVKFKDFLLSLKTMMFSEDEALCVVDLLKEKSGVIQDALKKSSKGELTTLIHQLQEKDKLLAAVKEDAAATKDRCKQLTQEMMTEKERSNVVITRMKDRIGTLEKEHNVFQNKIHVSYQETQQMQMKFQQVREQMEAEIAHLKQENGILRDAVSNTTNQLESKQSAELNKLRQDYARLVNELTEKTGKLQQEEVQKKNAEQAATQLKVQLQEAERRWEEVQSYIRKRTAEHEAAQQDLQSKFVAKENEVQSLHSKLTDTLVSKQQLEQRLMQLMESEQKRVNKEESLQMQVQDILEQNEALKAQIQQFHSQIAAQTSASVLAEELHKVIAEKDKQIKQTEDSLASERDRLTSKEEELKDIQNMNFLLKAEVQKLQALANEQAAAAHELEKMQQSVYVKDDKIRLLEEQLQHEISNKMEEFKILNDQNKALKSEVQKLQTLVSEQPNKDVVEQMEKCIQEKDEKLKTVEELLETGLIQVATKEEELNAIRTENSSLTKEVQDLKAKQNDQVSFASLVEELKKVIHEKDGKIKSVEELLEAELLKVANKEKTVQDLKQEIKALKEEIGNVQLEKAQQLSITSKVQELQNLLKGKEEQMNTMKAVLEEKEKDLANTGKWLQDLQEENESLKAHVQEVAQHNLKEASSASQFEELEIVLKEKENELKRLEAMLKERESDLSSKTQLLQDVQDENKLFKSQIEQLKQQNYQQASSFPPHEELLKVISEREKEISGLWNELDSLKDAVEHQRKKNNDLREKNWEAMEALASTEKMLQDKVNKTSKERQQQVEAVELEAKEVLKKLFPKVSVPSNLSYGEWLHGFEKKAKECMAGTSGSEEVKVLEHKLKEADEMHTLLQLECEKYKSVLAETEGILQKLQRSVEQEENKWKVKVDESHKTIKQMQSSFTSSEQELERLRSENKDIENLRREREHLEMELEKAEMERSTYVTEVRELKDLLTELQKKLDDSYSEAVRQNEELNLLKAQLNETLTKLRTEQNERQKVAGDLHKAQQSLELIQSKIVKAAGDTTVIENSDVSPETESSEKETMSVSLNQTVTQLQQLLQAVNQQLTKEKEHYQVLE
UniProt Q5XKP0, sequence (Q5XKP0 whole entry, looked up): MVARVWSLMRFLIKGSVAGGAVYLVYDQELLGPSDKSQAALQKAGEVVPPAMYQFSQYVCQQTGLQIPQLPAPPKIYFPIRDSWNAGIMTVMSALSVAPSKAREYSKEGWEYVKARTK
UniProt Q14693, sequence (Q14693 whole entry, looked up): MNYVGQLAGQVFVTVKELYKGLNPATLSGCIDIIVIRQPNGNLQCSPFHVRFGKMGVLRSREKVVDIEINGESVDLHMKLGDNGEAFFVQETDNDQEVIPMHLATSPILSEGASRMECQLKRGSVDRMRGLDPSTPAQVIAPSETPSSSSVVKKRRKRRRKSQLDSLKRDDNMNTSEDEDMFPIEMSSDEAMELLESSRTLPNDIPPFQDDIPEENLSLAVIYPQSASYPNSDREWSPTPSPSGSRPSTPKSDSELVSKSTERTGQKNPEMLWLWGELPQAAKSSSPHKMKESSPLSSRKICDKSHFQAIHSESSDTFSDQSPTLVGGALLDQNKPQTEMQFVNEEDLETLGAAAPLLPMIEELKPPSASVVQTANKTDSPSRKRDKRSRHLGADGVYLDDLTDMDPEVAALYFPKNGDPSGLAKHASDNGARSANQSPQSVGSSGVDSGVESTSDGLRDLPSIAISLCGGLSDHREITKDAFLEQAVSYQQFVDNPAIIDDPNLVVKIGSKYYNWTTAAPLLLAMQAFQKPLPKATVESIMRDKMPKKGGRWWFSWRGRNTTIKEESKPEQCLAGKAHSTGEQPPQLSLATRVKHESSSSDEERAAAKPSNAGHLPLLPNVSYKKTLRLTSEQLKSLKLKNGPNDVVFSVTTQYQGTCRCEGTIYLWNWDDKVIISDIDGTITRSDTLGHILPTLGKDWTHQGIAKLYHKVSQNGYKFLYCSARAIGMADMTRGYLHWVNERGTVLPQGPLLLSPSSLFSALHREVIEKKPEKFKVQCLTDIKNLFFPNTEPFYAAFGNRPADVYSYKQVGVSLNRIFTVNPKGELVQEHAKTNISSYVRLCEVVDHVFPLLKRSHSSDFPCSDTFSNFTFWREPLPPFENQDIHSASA
UniProt Q9UPY8, sequence (Q9UPY8 whole entry, looked up): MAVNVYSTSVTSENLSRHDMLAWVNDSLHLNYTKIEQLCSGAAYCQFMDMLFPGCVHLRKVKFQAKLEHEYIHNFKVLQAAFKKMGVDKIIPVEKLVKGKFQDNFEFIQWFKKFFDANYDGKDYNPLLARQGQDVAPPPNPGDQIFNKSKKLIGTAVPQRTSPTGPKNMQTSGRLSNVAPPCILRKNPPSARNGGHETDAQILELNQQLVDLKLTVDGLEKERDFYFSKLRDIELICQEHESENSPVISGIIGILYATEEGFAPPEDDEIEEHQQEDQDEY
UniProt O43513, sequence (O43513 whole entry, looked up): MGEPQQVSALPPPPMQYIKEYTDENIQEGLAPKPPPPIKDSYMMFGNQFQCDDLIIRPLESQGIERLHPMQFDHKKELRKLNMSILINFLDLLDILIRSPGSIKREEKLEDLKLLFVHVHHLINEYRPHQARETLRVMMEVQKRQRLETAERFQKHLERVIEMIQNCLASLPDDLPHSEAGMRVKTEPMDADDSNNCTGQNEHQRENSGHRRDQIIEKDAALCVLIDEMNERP
UniProt Q92604, sequence (Q92604 whole entry, looked up): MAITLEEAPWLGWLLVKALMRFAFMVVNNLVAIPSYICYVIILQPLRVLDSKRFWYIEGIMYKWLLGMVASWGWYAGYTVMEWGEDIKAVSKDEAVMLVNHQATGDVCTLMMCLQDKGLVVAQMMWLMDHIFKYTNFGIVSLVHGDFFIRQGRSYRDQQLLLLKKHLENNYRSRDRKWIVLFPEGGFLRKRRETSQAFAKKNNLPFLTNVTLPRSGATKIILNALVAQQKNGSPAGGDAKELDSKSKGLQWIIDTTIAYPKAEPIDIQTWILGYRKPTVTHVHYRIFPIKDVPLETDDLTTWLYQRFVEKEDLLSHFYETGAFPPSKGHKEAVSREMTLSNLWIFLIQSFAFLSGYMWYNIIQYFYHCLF
UniProt P52294, sequence (P52294 whole entry, looked up): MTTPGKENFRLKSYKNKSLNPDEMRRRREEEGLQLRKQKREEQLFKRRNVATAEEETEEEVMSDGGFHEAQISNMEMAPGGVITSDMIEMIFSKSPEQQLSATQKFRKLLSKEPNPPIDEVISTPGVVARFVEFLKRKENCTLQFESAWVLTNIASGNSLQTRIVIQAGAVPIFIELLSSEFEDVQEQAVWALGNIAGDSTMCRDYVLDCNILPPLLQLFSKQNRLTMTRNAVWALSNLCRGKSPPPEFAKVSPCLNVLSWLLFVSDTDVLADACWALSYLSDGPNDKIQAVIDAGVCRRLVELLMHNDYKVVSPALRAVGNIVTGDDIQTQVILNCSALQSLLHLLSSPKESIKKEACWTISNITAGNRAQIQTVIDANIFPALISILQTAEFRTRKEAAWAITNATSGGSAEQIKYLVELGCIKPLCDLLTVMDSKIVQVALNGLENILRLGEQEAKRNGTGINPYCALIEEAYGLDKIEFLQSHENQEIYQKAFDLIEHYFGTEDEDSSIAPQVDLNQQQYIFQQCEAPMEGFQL
UniProt Q9H3F6, sequence (Q9H3F6 whole entry, looked up): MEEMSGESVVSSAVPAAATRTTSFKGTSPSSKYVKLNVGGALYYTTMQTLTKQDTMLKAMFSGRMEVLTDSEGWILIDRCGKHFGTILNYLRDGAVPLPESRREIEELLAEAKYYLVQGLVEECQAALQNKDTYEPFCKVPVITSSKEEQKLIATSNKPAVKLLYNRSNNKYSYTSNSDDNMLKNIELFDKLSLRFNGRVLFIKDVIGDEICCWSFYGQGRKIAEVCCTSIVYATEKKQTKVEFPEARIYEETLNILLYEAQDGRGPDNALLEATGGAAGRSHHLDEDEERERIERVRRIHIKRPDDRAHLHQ

| Target | log2 fold change [1] | log2 fold change [2] | log2 fold change [3] | log2 fold change [4] | log2 fold change [5] | log2 fold change [6] | log2 fold change [7] | log2 fold change [8] | log2 fold change [9] | log2 fold change [10] | log2 fold change [11] | log2 fold change [12] | log2 fold change [13] | log2 fold change [14] | log2 fold change [15] | log2 fold change [16] | log2 fold change [17] | log2 fold change [18] | log2 fold change [19] | log2 fold change [20] |
| --- | --- | --- | --- | --- | --- | --- | --- | --- | --- | --- | --- | --- | --- | --- | --- | --- | --- | --- | --- | --- |
| MICOS13 (UniProt Q5XKP0) | 0.008 | 0.018 | 0.053 | -0.007 | 0.001 | 0.039 | 0.051 | 0.052 | 0.007 | 0.023 | 0.087 | -0.012 | -0.022 | -0.077 | -0.193 | -0.146 | 0.006 | -0.023 | -0.009 | -0.008 |
| MED12 isoform 2 (UniProt Q93074) | 0.022 | 0.04 | -0.031 | 0.188 | 0.101 | 0.121 | 0.012 | -0.361 | 0.193 | -0.11 | -0.057 | -0.098 | -0.747 (active) | -0.05 | -0.024 | -0.291 | -0.005 | 0.251 | -0.053 | -0.04 |
| MAPRE3 (UniProt Q9UPY8) | -0.039 | 0.252 (active) | 0.076 | 0.003 | -0.013 | 0.042 | -0.05 | 0 | 0.035 | -0.01 | 0.027 | -0.044 | -0.003 | -0.142 | -0.049 | -0.079 | -0.033 | 0.019 | 0.01 | -0.029 |
| KPNA1 (UniProt P52294) | -0.042 | 0.09 | -0.053 | -0.037 | -0.011 | 0.009 | 0.035 | -0.061 | -0.032 | -0.07 | -0.046 | -0.073 | 0.062 | 0.089 | -0.022 | 0.084 | 0.123 | 0.071 | -0.05 | -0.26 (active) |
| MEPCE (UniProt Q7L2J0) | 0.063 | 0.064 | -0.022 | -0.002 | 0.039 | -0.01 | 0.103 | 0.024 | -0.049 | -0.047 | 0.088 | 0.023 | 0.166 | 0.108 | 0.026 | -0.16 | 0 | 0.098 | -0.026 | -0.31 (active) |
| KIF1B isoform 4 (UniProt O60333) | 0.031 | 0.095 | 0.042 | -0.059 | 0.002 | 0.018 | -0.092 | 0.078 | -0.02 | -0.091 | -0.004 | -0.017 | 0 | -0.029 | -0.063 | 0.002 | 0.002 | 0.061 | -0.057 | -0.024 |
| KCTD10 (UniProt Q9H3F6) | -0.041 | 0.159 | -0.051 | 0.014 | -0.021 | 0.049 | -0.171 | 0.045 | -0.027 | -0.055 | 0.01 | 0.024 | -0.037 | -0.049 | 0.043 | 0.277 (active) | -0.02 | -0.021 | -0.017 | -0.034 |
| LPGAT1 (UniProt Q92604) | -0.005 | 0.022 | 0.201 | -0.274 | 0.183 | 0.098 | -0.043 | -0.025 | 0.017 | 0.115 | -0.115 | -0.05 | 0.064 | 0.041 | -0.066 | -0.277 | -0.057 | 0.013 | 0.037 | 0.069 |
| MIEF1 (UniProt L0R8F8) | 0.025 | 0.102 | 0.021 | -0.022 | -0.073 | -0.072 | 0.033 | 0.02 | -0.107 | 0.019 | 0.071 | 0.065 | 0.022 | -0.004 | 0.011 | -0.021 | -0.053 | -0.005 | 0.052 | -0.004 |
| IPO13 (UniProt O94829) | -0.045 | -0.018 | 0.05 | -0.037 | 0.025 | 0.021 | -0.059 | -0.033 | 0.013 | -0.062 | -0.005 | -0.1 | 0.066 | 0.103 | -0.226 | -0.281 (active) | 0.002 | 0.015 | -0.026 | -0.04 |
| KHDC4 (UniProt Q7Z7F0) | -0.005 | 0.14 | 0.009 | -0.058 | 0.089 | 0.084 | 0.074 | -0.041 | -0.042 | 0.025 | 0.034 | 0.025 | 0.003 | 0.012 | -0.201 | -0.009 | 0.015 | -0.001 | 0.008 | 0.021 |
| MAST4 (UniProt O15021) | -0.016 | 0.101 | 0.082 | 0.054 | 0.032 | 0.048 | -0.086 | -0.02 | -0.007 | -0.094 | -0.025 | -0.138 | -0.089 | -0.479 (active) | -0.091 | -0.085 | 0.002 | -0.057 | -0.027 | 0.268 |
| LPIN1 isoform 7 (UniProt Q14693) | 0.027 | 0.068 | 0.059 | -0.043 | -0.001 | -0.102 | -0.031 | 0.015 | -0.033 | 0.025 | 0.035 | 0.029 | -0.379 (active) | 0.016 | -0.033 | -0.054 | 0.046 | 0.082 | 0.092 | 0.006 |
| KNTC1 (UniProt P50748) | 0.102 | 0.068 | 0.029 | -0.039 | 0.019 | 0.034 | -0.065 | -0.012 | 0.001 | -0.004 | -0.084 | -0.028 | 0.058 | -0.007 | 0.012 | -0.157 | 0.039 | 0.095 | -0.02 | -0.008 |
| KTN1 (UniProt Q86UP2) | -0.013 | -0.007 | -0.05 | -0.08 | 0.058 | -0.006 | -0.04 | -0.032 | -0.028 | -0.129 | -0.066 | -0.029 | 0.065 | 0.098 | 0 | -0.343 (active) | 0.072 | 0.102 | -0.019 | 0.071 |
| MED7 (UniProt O43513) | 0.065 | -0.109 | 0.041 | 0.053 | 0.065 | 0.015 | 0.017 | -0.152 | -0.114 | 0.039 | 0.042 | 0.042 | 0.001 | 0.113 | 0.022 | -0.078 | -0.068 | 0.113 | 0.403 (active) | 0.119 |
